# Data published in PubChem BioAssay AID449762 (Southern Research Specialized Biocontainment Screening …, 2010).
# The whole screen tested about 330,000 compounds, of which about 1,900 (0.58%) were called active. Not shown: some 4% with an inconclusive outcome. Only a sample is shown. Measured potencies and affinities stand elsewhere. Values without a mark were called inactive. Cut-off read from the data, not from the text of the source: inconclusive = inhibition above about 70% without an active follow-up result; inactive = below that.
# Assay: M. tuberculosis growth inhibition, HTS (AID 449762);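 note: bacterial growth assessed after seven days of incubation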
# Conditions: M. tuberculosis H37Rv growth inhibition, 7H9 media; at 25 µM; stronger effect = higher value
row,Structure (SMILES),inhibition [%]
1,CCCCNS(=O)(=O)c1ccc(NC(=O)Cc2ccc(OC)cc2)cc1,-0.2
2,O=C(NCCCN1CCOCC1)c1cc(S(=O)(=O)N2CCOCC2)ccc1Cl,-0.79
3,Cc1ccc(-n2c(C)c3c(C)nnc(C)c3c2C)cc1C,39.9
4,Cc1cc(-n2c(C)c3c(C)nnc(C)c3c2C)ccc1N,-1.53
5,COc1cc(NS(C)(=O)=O)c(OC)cc1NC(=O)c1ccccc1,-13.2
6,NC(=O)N/N=C1\c2ccccc2-c2c(C(N)=O)cccc21,-8.45
7,N#Cc1cccc2c1-c1ccccc1/C2=N/NC(N)=S,11.6
8,COc1cccc(C(=O)NCC2CCCN2S(=O)(=O)c2cccs2)c1 (configuration not stated),-3.52
9,CCOC(=O)CNC(=S)n1ncnc1N,-5.34
10,CNC(=S)n1cnc(N)n1,-9.24
11,CCc1nc2nc(C)c(NS(=O)(=O)c3ccc(Br)s3)c(=O)n2[nH]1,-4.89
12,CCC1CCCCN1C(=O)c1ccc2c(c1)C(=O)N(c1ccc(C)cc1)C2=O (configuration not stated),7.37
13,CNC(=S)NC1CC2CCCC(C1)N2Cc1ccc(C)cc1 (configuration not stated),-9.32
14,CCNC(=S)NC1CC2CCCC(C1)N2Cc1ccc(C)cc1 (configuration not stated),-6.09
15,CNC(=S)NC1CC2CCC(C1)N2Cc1ccccc1 (configuration not stated),-6.1
16,CCc1ccc(NC(=S)NC2CC3CCCC(C2)N3Cc2ccccc2)cc1 (configuration not stated),9.67
17,C/C(N)=C(/C#N)C(=O)COC(=O)CCSc1ccccc1Cl,-0.73
18,O=C(Nc1ccc(Br)cc1Br)c1cccc2c1C(=O)N(C1CCCCC1)C2,10.8
19,CC(C)C[C@H](NC(=O)CCCn1nnc2ccccc2c1=O)C(=O)O,7.06
20,Cc1cc(C)c2c(CC(=O)NNC(=O)c3ccccc3)coc2c1,-11.5
21,COc1cc(N=Nc2ccccc2C(=O)O)ccc1O,5.29

row,Structure (SMILES),inhibition [%]
1,COc1ccc(N=Nc2ccc3ccccc3c2)c(O)c1,53.5
2,Cc1ccnc(NC(=O)c2cc3ccccc3oc2=O)c1,45.2
3,O=C(Nc1ccccn1)c1cc2ccccc2o1,3.67
4,O=C(CN1C(=O)NC2(CCCc3ccccc32)C1=O)NCCc1ccc(F)cc1 (configuration not stated),1.6
5,O=C(CSc1ccccc1)N1CCN(c2ccc(F)cc2)CC1,-5.77
6,COc1cccc(/C=C/C(=O)OCC(=O)Nc2ccc(N3CCOCC3)cc2)c1OC,-2.5
7,COC(=O)CSc1nnc(CNc2nc(-c3ccccc3)cs2)n1C,-7.67
8,CC(C)OC(=O)CSc1nnc(CNc2nc(-c3ccccc3)cs2)n1C,0.34
9,COC(=O)[C@H](CC(C)C)NS(=O)(=O)N[C@@H](CC(C)C)C(=O)OC,-8.61
10,CC1(C)Cc2c(sc(NC(=O)C(=O)N3CCCC3)c2C(=O)O)CO1,1.82
11,COC(=O)c1c(NC(=O)C(=O)N2CCCCC2)sc2c1CC(C)(C)OC2,5.56
12,COc1ccc2ccc3c(c2c1)N=CC1(O3)N(C)c2ccccc2C1(C)C (configuration not stated),-4.4
13,COc1ccc(N2CCN(C(=O)COCC(=O)O)CC2)cc1,-6.23
14,COc1ccc(C(=O)NCCS(=O)(=O)N2CCN(C(=O)c3ccco3)CC2)cc1,-5.88
15,COc1ccc(C(=O)CSc2n[nH]c(=O)[nH]c2=O)cc1,-1.42
16,O=C(CSc1n[nH]c(=O)[nH]c1=O)c1ccccc1,51.6
17,COc1ccc(NC(=S)NC2CCCCC2)c(OC)c1,4.99
18,CCOc1ccccc1C(=O)N1CCN=C1SCc1cccnc1,10.2
19,O=C(c1cc2ccccc2o1)N1CCN(S(=O)(=O)c2cccs2)CC1,0.69
20,O=C(c1ccco1)N1CCN(S(=O)(=O)c2ccc(Cl)s2)CC1,-11.2
21,CCOC(=O)Cc1nnc(NC(=O)c2ccccc2OC)s1,-7.9

row,Structure (SMILES),inhibition [%]
1,N#Cc1ccc(S(=O)(=O)N2CCCN(c3nc4ccc(Cl)cc4s3)CC2)cc1,-8.22
2,Clc1ccc(N2CCN(Cc3ccc(Br)o3)CC2)cc1,0.17
3,O=[N+]([O-])c1ccc(N2CCN(Cc3ccc(Br)o3)CC2)cc1,2.93
4,COc1ccc(N(CC(=O)N/N=C/c2ccco2)S(=O)(=O)c2ccccc2)cc1,-4.51
5,O=C(c1ccoc1)N1CCC(CO)(CCc2ccccc2)CC1,-5.69
6,O=C(COc1ccccc1[N+](=O)[O-])Nc1ccccc1N1CCCCC1,-4.5
7,COC(=O)c1c(C)[nH]c(C(=O)/C=C/c2ccccc2Cl)c1C,3.39
8,O=C(Nc1sc2c(c1C(=O)NCc1cccnc1)CCCC2)c1ccco1,-2.45
9,O=C(COc1ccccc1)Nc1sc2c(c1C(=O)NCc1cccnc1)CCCC2,-7.35
10,O=C(Nc1c2c(nn1-c1ccc(F)cc1)CS(=O)(=O)C2)c1ccc2c(c1)OCO2,-6.48
11,COc1ccc(C(=O)/C=C/c2cn(CC(O)CN3CCN(C)CC3)c3ccccc23)cc1OC (configuration not stated),8.14
12,Cn1cc(/C=C/C(=O)c2ccccc2)c2ccccc21,58.1
13,Cc1cc(C)c(CN2CCC(n3nccc3NC(=O)CCOc3ccccc3)CC2)cc1C,67.4
14,O=C(Nc1ccc(-c2ccccc2)cc1)c1ccccc1,9.06
15,COc1ccc(OCCN(C)CC(=O)Nc2c(C)cccc2C)cc1,-3.93
16,Cc1c(C(=O)Nc2ccc(F)c(F)c2)oc2ccc(S(=O)(=O)N3CCCCC3)cc12,4.31
17,Fc1ccc(Nc2ncnc3ccccc23)cc1,4.5
18,N=c1c2ccccc2nnn1-c1ccc(C(F)(F)F)cc1,-1.84
19,O=C(Nc1ncc2c(n1)-c1ccccc1OC2)c1ccc(Cl)cc1Cl,-7.91
20,CCCCc1ncc(CN2CCN(Cc3ccc(C)cc3)C(CCO)C2)[nH]1 (configuration not stated),0.18
